Assay results from PubChem BioAssay (NCI).
Compounds without any hit were thinned out: in the full panel of roughly 83,000, 20% have a hit.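 In brief: 96-well plates, 48 h treatment, single concentration, percent growth endpoint.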 Active and inactive are the calls of the source. Rule for the calls: active = growth percent below 10; inactive = the rest.

Legend:
Test in all cases: NCI-60 one-dose screen, 48 h (100 = growth as untreated, 0 = no growth, -100 = all killed)
Conditions in all cases: 10 µM unless noted
SR leukemia = tested on: SR leukemia
RPMI-8226 leukemia = tested on: RPMI-8226 leukemia
OVCAR-8 ovarian = tested on: OVCAR-8 ovarian
OVCAR-4 ovarian = tested on: OVCAR-4 ovarian
SK-OV-3 ovarian = tested on: SK-OV-3 ovarian
IGROV1 ovarian = tested on: IGROV1 ovarian
OVCAR-3 ovarian = tested on: OVCAR-3 ovarian
HS 578T breast = tested on: HS 578T breast
NCI/ADR-RES ovarian = tested on: NCI/ADR-RES ovarian
T-47D breast = tested on: T-47D breast
MDA-MB-435 melanoma = tested on: MDA-MB-435 melanoma
SW-620 colon = tested on: SW-620 colon
HCT-116 colon = tested on: HCT-116 colon
HCC-2998 colon = tested on: HCC-2998 colon
KM12 colon = tested on: KM12 colon
OVCAR-5 ovarian = tested on: OVCAR-5 ovarian
BT-549 breast = tested on: BT-549 breast
MCF7 breast = tested on: MCF7 breast

Measured: growth

COc1ccc([N+](=O)[O-])c(S(=O)(=O)c2ccc(Cl)cc2)n1
inactive: RPMI-8226 leukemia 34.9% | OVCAR-8 ovarian 71.7% | OVCAR-4 ovarian 68.7% | SK-OV-3 ovarian 97.2% | IGROV1 ovarian 97.1% | OVCAR-3 ovarian 36.6% | HS 578T breast 97.9% | NCI/ADR-RES ovarian 81.3% | T-47D breast 65.2% | MDA-MB-435 melanoma 40.9% | SW-620 colon 14.4% | HCT-116 colon 20.9% | HCC-2998 colon 104% | KM12 colon 97.7%
active: SR leukemia -16%

COc1cc(/C(Cl)=C/C=C/C(=O)c2c(C)[n+]([O-])c3ccc(Cl)cc3[n+]2[O-])cc(OC)c1OC
active: SR leukemia 2.04% | MDA-MB-435 melanoma 6.9% | SW-620 colon 1.65% | MCF7 breast 0.61% | HCT-116 colon 2.9%
inactive: RPMI-8226 leukemia 19% | OVCAR-5 ovarian 81.8% | OVCAR-4 ovarian 34.1% | SK-OV-3 ovarian 69.5% | IGROV1 ovarian 37.2% | OVCAR-3 ovarian 33.7% | HS 578T breast 17.4% | NCI/ADR-RES ovarian 31.1% | T-47D breast 22.3% | BT-549 breast 36.5% | HCC-2998 colon 83.2% | KM12 colon 33%

C=C(CN1CCc2c([nH]c3ccccc23)C1)c1ccc(C(=O)Nc2ccon2)cc1
inactive: SR leukemia 80.9% | RPMI-8226 leukemia 78.4% | OVCAR-8 ovarian 78.2% | OVCAR-4 ovarian 85.5% | OVCAR-3 ovarian 92.6% | HS 578T breast 94.4% | NCI/ADR-RES ovarian 99.9% | T-47D breast 22.8% | BT-549 breast 55.4% | MDA-MB-435 melanoma 101% | SW-620 colon 102% | MCF7 breast 87.7% | HCT-116 colon 91.9% | KM12 colon 141%

COCCCNS(=O)(=O)c1ncnc2nc[nH]c12
inactive: SR leukemia 108% | RPMI-8226 leukemia 107% | OVCAR-5 ovarian 100% | OVCAR-4 ovarian 113% | SK-OV-3 ovarian 121% | IGROV1 ovarian 142% | OVCAR-3 ovarian 102% | HS 578T breast 104% | NCI/ADR-RES ovarian 99.5% | T-47D breast 105% | BT-549 breast 123% | MDA-MB-435 melanoma 107% | SW-620 colon 101% | HCT-116 colon 93.5% | HCC-2998 colon 102% | KM12 colon 95.7%

COc1ccc(NC(=O)c2ccccc2-c2ccccc2)c(C(N)=O)c1
active: SR leukemia 8.17% | OVCAR-3 ovarian -22.4% | MDA-MB-435 melanoma -22.6%
inactive: RPMI-8226 leukemia 38.2% | OVCAR-8 ovarian 58.8% | OVCAR-4 ovarian 49.5% | SK-OV-3 ovarian 32.3% | IGROV1 ovarian 52.1% | HS 578T breast 38.9% | NCI/ADR-RES ovarian 26.9% | T-47D breast 34% | SW-620 colon 24.7% | MCF7 breast 25.5% | HCT-116 colon 27% | HCC-2998 colon 76.7% | KM12 colon 19.2%

O=C1Nc2ccc(Cl)cc2/C1=C/c1cccs1
inactive: SR leukemia 99.4% | RPMI-8226 leukemia 100% | OVCAR-5 ovarian 110% | OVCAR-4 ovarian 35.9% | SK-OV-3 ovarian 93.6% | IGROV1 ovarian 65.1% | OVCAR-3 ovarian 87.8% | HS 578T breast 96.2% | NCI/ADR-RES ovarian 92.8% | T-47D breast 16.9% | BT-549 breast 95.4% | MDA-MB-435 melanoma 105% | SW-620 colon 103% | MCF7 breast 44.6% | HCT-116 colon 99.2% | HCC-2998 colon 77.6% | KM12 colon 86.8%

COc1cc(C2CC(C3C(=O)N(C)C(=O)N(C)C3=O)=NN2C=O)cc(OC)c1OC (centres undefined)
inactive: SR leukemia 105% | RPMI-8226 leukemia 99.7% | OVCAR-8 ovarian 93.9% | OVCAR-4 ovarian 107% | SK-OV-3 ovarian 76.4% | IGROV1 ovarian 110% | OVCAR-3 ovarian 107% | NCI/ADR-RES ovarian 99.8% | T-47D breast 83.8% | BT-549 breast 106% | MDA-MB-435 melanoma 101% | SW-620 colon 97.7% | MCF7 breast 97.6% | HCT-116 colon 102% | HCC-2998 colon 100% | KM12 colon 102%

O=C(COc1ccc(/C=C2\Cc3ccccc3C2=O)cc1)c1ccc(Cl)cc1
inactive: SR leukemia 117% | RPMI-8226 leukemia 90.3% | OVCAR-5 ovarian 102% | OVCAR-4 ovarian 112% | SK-OV-3 ovarian 112% | OVCAR-3 ovarian 128% | HS 578T breast 105% | NCI/ADR-RES ovarian 92.6% | T-47D breast 102% | BT-549 breast 113% | MDA-MB-435 melanoma 95.4% | SW-620 colon 107% | MCF7 breast 97.1% | HCT-116 colon 77.7% | HCC-2998 colon 82.2% | KM12 colon 107%

COC(=O)[C@H]1[C@H]2C[C@@H]3c4[nH]c5cc(OC)ccc5c4CCN3C[C@H]2C[C@@H](OC(=O)/C=C/c2cc(OC)c(OC)c(OC)c2)[C@@H]1OC
inactive: OVCAR-8 ovarian 50.6% | OVCAR-5 ovarian 113% | OVCAR-4 ovarian 13.6% | SK-OV-3 ovarian 98.6% | IGROV1 ovarian 38.4% | HS 578T breast 69.3% | NCI/ADR-RES ovarian 49.1% | T-47D breast 45% | BT-549 breast 67.8% | SW-620 colon 61.3% | MCF7 breast 29.1% | HCC-2998 colon 105% | KM12 colon 40.5%
active: SR leukemia -7.74% | OVCAR-3 ovarian -42.8% | MDA-MB-435 melanoma 7.45% | HCT-116 colon -28%
